Experimental data published in PubChem BioAssay (NCI).
The panel holds about 83,000 compounds, 20% with a hit somewhere; the sample as a whole holds those more often.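 The test compound was applied at a single concentration to cells in 96-well plates for 48 hours, and percent growth was recorded.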 Values without a mark were called inactive. Active and inactive are the calls of the source. The calls were made as follows: active = growth percent below 10; inactive = the rest.

Tests used:
Experiment in all cases: NCI-60 one-dose screen, 48 h (100 = growth as untreated, 0 = no growth, -100 = all killed)
Conditions in all cases: 10 µM
NCI-H23 lung = tested on: NCI-H23 lung
NCI-H226 lung = tested on: NCI-H226 lung
NCI-H322M lung = tested on: NCI-H322M lung
NCI-H460 lung = tested on: NCI-H460 lung
HOP-92 NSCLC = tested on: HOP-92 NSCLC
NCI-H522 lung = tested on: NCI-H522 lung
A549/ATCC NSCLC = tested on: A549/ATCC NSCLC
786-0 renal = tested on: 786-0 renal
COLO 205 colon = tested on: COLO 205 colon
DU-145 prostate = tested on: DU-145 prostate
K-562 leukemia = tested on: K-562 leukemia
MALME-3M melanoma = tested on: MALME-3M melanoma
MDA-MB-231 breast = tested on: MDA-MB-231 breast
SF-268 CNS = tested on: SF-268 CNS
SF-295 CNS = tested on: SF-295 CNS
SF-539 CNS = tested on: SF-539 CNS
UACC-257 melanoma = tested on: UACC-257 melanoma
M14 melanoma = tested on: M14 melanoma
RXF 393 renal = tested on: RXF 393 renal
HOP-62 NSCLC = tested on: HOP-62 NSCLC

Row | Compound | growth (NCI-H23 lung) | growth (NCI-H226 lung) | growth (NCI-H322M lung) | growth (NCI-H460 lung) | growth (HOP-92 NSCLC) | growth (NCI-H522 lung) | growth (A549/ATCC NSCLC) | growth (786-0 renal) | growth (COLO 205 colon) | growth (DU-145 prostate) | growth (K-562 leukemia) | growth (MALME-3M melanoma) | growth (MDA-MB-231 breast) | growth (SF-268 CNS) | growth (SF-295 CNS) | growth (SF-539 CNS) | growth (UACC-257 melanoma) | growth (M14 melanoma) | growth (RXF 393 renal) | growth (HOP-62 NSCLC)
1 | O=C(Nc1cccc(C(F)(F)F)c1)c1cncc(C#Cc2cnc3ccc(N4CCOCC4)nn23)c1 | -58.7% (active) | -4.93% (active) | 5.52% (active) | 0.042% (active) | -48% (active) | -34.1% (active) | 7.95% (active) | -22.9% (active) | -48% (active) | 0.548% (active) | 9.1% (active) | -29.7% (active) | -8.01% (active) | -31% (active) | -8.57% (active) | -88.1% (active) | 3.22% (active) | -49.3% (active) |  | 
2 | COc1ccc(-c2c(N)c(=O)n(C)c3ccccc23)cc1 | 67.7% | 46.5% | 77% | 88.1% | 9.05% (active) | 61.1% | 92.1% | 73.5% | 103% | 83.2% | 46.8% | 70.6% | 49.5% | 66% | 75.2% | 80.6% | 92.9% | 70.6% |  | 
3 | COc1cccc(/C=C2\N=C(C)N(CCc3ccc(S(N)(=O)=O)cc3)C2=O)c1 | 102% | 104% | 96.5% | 105% | 92.8% | 94.5% | 101% | 90.4% | 131% | 112% | 99.9% | 98.2% | 104% | 101% | 105% | 99.8% | 101% | 100% | 121% | 
4 | Cc1ccc(CSc2nc(Cl)c(C#N)c(-c3ccc(F)cc3)n2)cc1 | 87.8% | 53.5% |  | 86.5% | 54.6% | 62.5% | 66.5% | 78.7% | 77.3% | 75.1% | 55.7% | 113% | 96.5% | 81.8% | 70.2% | 71.8% | 75.3% | 87.6% | 70.2% | 96.4%
5 | COc1ccc(N(C)c2cc(C#N)nc3ccccc23)cc1N | 9.56% (active) | 25.4% |  | 0.907% (active) | 58.1% | -25.9% (active) | 17.8% | 22.6% | -76.8% (active) | 20.3% | 10.7% | 62.1% | 12.2% | 22% | 15.8% | -23.7% (active) | 63.3% | 26.5% | 57.2% | 36.2%
6 | CC1(c2ccccc2)NC(=O)N(CC(=O)Nc2ccc(C(=O)/C=C/C=C/c3ccccc3)cc2)C1=O (stereo unspecified) | 73.4% | 57.2% | 73.9% | 73.2% | 57.3% | 75.8% | 58.7% | 7.33% (active) | 98% | 61.3% | 14.8% | 81.3% | 63.1% | 57.1% | 5.15% (active) | 20.5% | 63.6% | 59.3% |  | 
7 | COc1ccc2[nH]c(=O)c(CSc3nccc(-c4ccc(Cl)cc4)n3)cc2c1 | 33.9% | -26.1% (active) |  | 9.38% (active) | 4.58% (active) | -32.2% (active) | 2.57% (active) | -28.6% (active) | 20.5% | 44.8% | 23.2% | 46.4% | 18.4% | 28.8% | -20.3% (active) | -70.3% (active) | 6.77% (active) | 55.2% | -23.7% (active) | 32.9%
8 | CC(=O)Nc1ccc(-c2cn(-c3cccc(C(=O)Nc4ccc(F)c(C(F)(F)F)c4)c3)nn2)cn1 | 23.6% | 26.4% | 54.3% | -47.1% (active) | 65.6% | 62.3% | 54.3% | 79.9% | 46% | 42.5% | 10.9% | 2.13% (active) | -4.26% (active) | 68.8% | 29.4% | 22.7% | 90.4% | 62.6% |  | 
9 | Cc1ccc(-c2nc(Nc3ccc(S(N)(=O)=O)cc3)c3ccccc3n2)cc1 | 71.2% | 73.5% | 53.2% | 22.4% | 36.4% | 77.3% | 51.7% | 14.2% | 82.9% | 56.6% | 6.36% (active) | 98.8% | 22.6% | 52.1% | 24.2% | 37% | 93.9% | 22.9% |  | 
10 | COc1cc(C2CC(c3ccccc3)=Nc3c(N)nc(N)nc3N2)ccc1Oc1nc(Nc2ccc(F)cc2)nc(N(C)C)n1 (stereo unspecified) | 43.9% | 40.4% | 71.7% | 10.6% | 16.3% | 65.6% | 66.3% | 43.4% | 28% | 48% | 17.9% | 32.4% | 31% | 55% | 45.9% | 63% | 45.4% | 46.6% |  | 
11 | COc1ccc(N2N=C(c3ccc4c(c3)OCCO4)CC2c2cccc(NC(=O)CCCNS(=O)(=O)c3ccc(F)cc3)c2)cc1 (stereo unspecified) | 85.7% | 74.5% | 75% | 64.8% | 81.6% | 58.9% | 61.8% | 66.6% | 84% | 91.5% | 56% | 79.7% | 69.2% | 56.2% | 65.2% | 77.7% | 88% | 81.9% | 68.1% | 
12 | COc1cc(/C=C/C(=O)c2ccc(NC(=O)CSc3nnc(-c4c[nH]c5ccccc45)n3-c3ccccc3)cc2)cc(OC)c1OC | 47.7% | 69.9% | 90.5% | 91.2% | 105% | 90.5% | 106% | 96.1% | 102% | 79.6% | 28.6% | 95.2% | 64.2% | 85.4% | 74.3% | 60.8% | 106% | 81.1% |  | 
